# Assay results reported in PubChem BioAssay (NCI).
# The panel holds about 79,000 compounds, 15% with a hit somewhere; the sample as a whole holds those more often. A number with no mark means an inactive call. Calls of active or inactive are those of the source. Cut-off read from the data, not from the text of the source: active = growth inhibition above about 70%; inactive = the rest.
# Legend:
# [1] = NCI Yeast Anticancer Drug Screen. Data for the wt1 strain (AID 149);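 note: 0% = growth of vehicle-treated wt1 cultures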; settings: S. cerevisiae wt1 strain (SPY 50644) growth inhibition, active compounds read high
# Outline: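 Yeast wt1 strain exposed to compounds; growth inhibition measured relative to vehicle-treated controls.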
# [2] = NCI Yeast Anticancer Drug Screen. Data for the rad50EPP+ strain (AID 151);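 note: 0% = growth of vehicle-treated control cultures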; settings: S. cerevisiae rad50 mutant strain, active compounds read high
# Outline: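 Strain rad50EPP+; compound exposure; % growth inhibition vs vehicle.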
# [3] = NCI Yeast Anticancer Drug Screen. Data for the mgt1 strain (AID 153); settings: S. cerevisiae mgt1 mutant growth inhibition, active compounds read high
# Outline: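 Read-out: yeast growth inhibition vs vehicle control. Strain mgt1, drawn from a panel altered in DNA damage repair or cell cycle control.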
# [4] = NCI Yeast Anticancer Drug Screen. Data for the rad50 strain (AID 155);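 note: 0% = growth of vehicle-only cultures of the same strain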; settings: S. cerevisiae rad50 strain growth inhibition, active compounds read high
# Outline: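 Yeast carrying a defined DNA repair defect were exposed to test compounds, and growth was compared with vehicle-treated controls to give percent inhibition.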
# [5] = NCI Yeast Anticancer Drug Screen. Data for the mec2-1 strain (AID 157); settings: S. cerevisiae mec2-1 strain, active compounds read high
# Outline: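 Cells of the genetically defined mec2-1 yeast strain are incubated with test compound. Inhibition of growth is calculated against vehicle-treated controls.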
# [6] = NCI Yeast Anticancer Drug Screen. Data for the rad14 strain (AID 159);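 note: 0% = growth of vehicle-treated control cultures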; settings: S. cerevisiae rad14 strain growth inhibition, active compounds read high
# Outline: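 Yeast cells carrying a defined DNA-repair defect were exposed to compounds, and growth inhibition was calculated relative to vehicle-treated control cultures.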
# [7] = NCI Yeast Anticancer Drug Screen. Data for the sgs1 mgt1 strain (AID 161);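 note: 0% = growth of cultures given vehicle only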; settings: S. cerevisiae sgs1 mgt1 strain, active compounds read high
# Outline: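 Read-out: growth inhibition vs vehicle controls. Cells: mutant yeast strain deficient in DNA damage repair.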
# [8] = NCI Yeast Anticancer Drug Screen. Data for the cln2 rad14 strain (AID 165);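 note: 0% = growth equal to vehicle treated cultures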; settings: S. cerevisiae cln2 rad14 strain, active compounds read high
# Outline: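 The screen exposed genetically defined yeast (cln2 rad14) to test compounds and scored growth inhibition relative to vehicle-treated controls.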
# [9] = NCI Yeast Anticancer Drug Screen. Data for the bub3 strain (AID 167); settings: S. cerevisiae bub3 mutant strain, active compounds read high
# Outline: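 Compounds were applied to a genetically altered yeast strain carrying a cell-cycle control defect. Growth inhibition was scored against vehicle-treated controls.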
# [10] = NCI Yeast Anticancer Drug Screen. Data for the wt2 strain (AID 169);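 note: 0% = growth of vehicle-treated yeast cultures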; settings: S. cerevisiae wt2 strain growth inhibition, active compounds read high
# Outline: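 Steps: yeast strain treated with compound; growth recorded; inhibition calculated relative to cultures given vehicle alone.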
# [11] = NCI Yeast Anticancer Drug Screen. Data for the mlh1 strain (AID 171);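 note: 0% = growth of vehicle-treated control cultures of the same strain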; settings: S. cerevisiae mlh1 strain growth inhibition, active compounds read high
# Outline: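 Yeast screen: mutant strain plus compound, growth scored against vehicle control wells.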
# [12] = NCI Yeast Anticancer Drug Screen. Data for the sgs1 strain (AID 173);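 note: 0% = growth of vehicle-only control cultures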; settings: S. cerevisiae sgs1 mutant, active compounds read high
# Outline: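 Inhibition of yeast growth served as the measure. The mutant strain was treated with each compound, and growth was normalised to cultures receiving vehicle alone.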
# [13] = NCI Yeast Anticancer Drug Screen. Data for the mlh1 rad18 strain (AID 175); settings: S. cerevisiae mlh1 rad18 strain growth inhibition, active compounds read high
# Outline: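 Compound-treated yeast growth, normalised to vehicle controls. Strain bears defined DNA repair mutations.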
# [14] = NCI Yeast Anticancer Drug Screen. Data for the rad18 strain (AID 177); settings: S. cerevisiae rad18 mutant growth inhibition, active compounds read high
# Outline: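 Inhibition values reflect reduced yeast growth compared with vehicle-treated controls, using a strain engineered with a DNA damage repair defect.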
# [15] = at 5.0 µM (retest, dose inferred, filed as 0.5)
# [16] = at 50.0 µM (retest, dose inferred, filed as 5.0)
smiles,measurement,setting,value
N#C/C(=C\c1cccc(OCc2ccccc2)c1)c1ccc([N+](=O)[O-])cc1,growth inhibition,[1]; at 1.2 µM,-18%
same,growth inhibition,[1]; at 3.7 µM,-4%
same,growth inhibition,[1]; at 11.0 µM,-22%
same,growth inhibition,[1]; at 33.0 µM,-28%
same,growth inhibition,[1]; at 100.0 µM,-33%
same,growth inhibition,[2]; at 1.2 µM,-66%
same,growth inhibition,[2]; at 3.7 µM,-49%
same,growth inhibition,[2]; at 11.0 µM,-63%
same,growth inhibition,[2]; at 33.0 µM,-82%
same,growth inhibition,[2]; at 100.0 µM,-88%
same,growth inhibition,[3]; at 1.2 µM,-35%
same,growth inhibition,[3]; at 3.7 µM,-29%
same,growth inhibition,[3]; at 11.0 µM,-61%
same,growth inhibition,[3]; at 33.0 µM,-53%
same,growth inhibition,[3]; at 100.0 µM,-71%
same,growth inhibition,[4]; at 1.2 µM,-5%
same,growth inhibition,[4]; at 3.7 µM,-25%
same,growth inhibition,[4]; [15],53%
same,growth inhibition,[4]; at 11.0 µM,-22%
same,growth inhibition,[4]; at 33.0 µM,-23%
same,growth inhibition,[4]; [16],97% (active)
same,growth inhibition,[4]; at 50.0 µM,10.9%
same,growth inhibition,[4]; at 100.0 µM,-23%
same,growth inhibition,[5]; at 1.2 µM,-88%
same,growth inhibition,[5]; at 3.7 µM,-74%
same,growth inhibition,[5]; [15],61%
same,growth inhibition,[5]; at 11.0 µM,-81%
same,growth inhibition,[5]; at 33.0 µM,-91%
same,growth inhibition,[5]; [16],96% (active)
same,growth inhibition,[5]; at 50.0 µM,14.2%
same,growth inhibition,[5]; at 100.0 µM,-96%
same,growth inhibition,[6]; at 1.2 µM,-43%
same,growth inhibition,[6]; at 3.7 µM,-48%
same,growth inhibition,[6]; at 11.0 µM,-24%
same,growth inhibition,[6]; at 33.0 µM,-51%
same,growth inhibition,[6]; at 100.0 µM,-84%
same,growth inhibition,[7]; [15],-10%
same,growth inhibition,[7]; [16],43%
same,growth inhibition,[7]; at 50.0 µM,27.9%
same,growth inhibition,[8]; [15],33%
same,growth inhibition,[8]; [16],43%
same,growth inhibition,[8]; at 50.0 µM,0.05%
same,growth inhibition,[9]; at 1.2 µM,-28%
same,growth inhibition,[9]; at 3.7 µM,-42%
same,growth inhibition,[9]; [15],-5%
same,growth inhibition,[9]; at 11.0 µM,-37%
same,growth inhibition,[9]; at 33.0 µM,-40%
same,growth inhibition,[9]; [16],29%
same,growth inhibition,[9]; at 50.0 µM,61.1%
same,growth inhibition,[9]; at 100.0 µM,-60%
same,growth inhibition,[10]; at 1.2 µM,-34%
same,growth inhibition,[10]; at 3.7 µM,-43%
same,growth inhibition,[10]; at 11.0 µM,-49%
same,growth inhibition,[10]; at 33.0 µM,-61%
same,growth inhibition,[10]; at 100.0 µM,-75%
same,growth inhibition,[11]; at 1.2 µM,-44%
same,growth inhibition,[11]; at 3.7 µM,-41%
same,growth inhibition,[11]; at 11.0 µM,-51%
same,growth inhibition,[11]; at 33.0 µM,-64%
same,growth inhibition,[11]; at 100.0 µM,-72%
same,growth inhibition,[12]; at 1.2 µM,-39%
same,growth inhibition,[12]; at 3.7 µM,-47%
same,growth inhibition,[12]; at 11.0 µM,-64%
same,growth inhibition,[12]; at 33.0 µM,-54%
same,growth inhibition,[12]; at 100.0 µM,-59%
same,growth inhibition,[13]; [15],50%
same,growth inhibition,[13]; [16],98% (active)
same,growth inhibition,[13]; at 50.0 µM,15.2%
same,growth inhibition,[14]; at 1.2 µM,-26%
same,growth inhibition,[14]; at 3.7 µM,-29%
same,growth inhibition,[14]; at 11.0 µM,-24%
same,growth inhibition,[14]; at 33.0 µM,-49%
same,growth inhibition,[14]; at 100.0 µM,-36%
